Our source for the composite z-score, z-score and composite Z-score values is PubChem BioAssay.

Experiment [1] relates to Human papillomavirus type 1a protein E7 (residues 44-93). Description: small molecules binding HPV E7 44-93 – biochemical, small-molecule microarray, residues 44-93, 635 nm fluorescence, primary screen (AID 1108).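 Note: E7 fragment applied at 1 µg/mL in TBST for 1 h at 4 C; score combines spot fluorescence with its signal to noise ratio.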 Conditions: fluorescence 635 nm, higher = more signal.
Experiment [2] is described as follows: hepatitis C replication reporter changes, two-sided – Huh7 cells, luciferase reporter, HCV replication inhibitor project, primary screen (AID 1109).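 Note: huh7 hepatoma cells harbouring a luciferase neomycin HCV replicon reporter; luciferase luminescence as measure of HCV replicon replication; test concentration not given here.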 Conditions: Huh7 HCV replicon luciferase reporter, 48 h; higher = more signal.
Experiment [3] addresses Left-right determination factor 2 (Homo sapiens) (UniProt O00292). The experiment in a line: small molecules binding LEFTY2 protein – biochemical, small-molecule microarray, 635 nm fluorescence scan, primary screen (AID 1110). Conditions: higher = more signal.
Experiment [4] has as its target Calmodulin-1 (Homo sapiens) (UniProt P0DP23). The experiment in a line: small molecules binding calmodulin-1 with EGTA – biochemical, small-molecule microarray, Cy5-labelled CALM1, profiling panel (AID 1111).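 Note: labelled calmodulin applied in Tris saline Tween buffer holding calcium plus EGTA and DTT.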 Conditions: Cy5-CALM1 binding fluorescence, higher = more signal.
For experiment [5] the target is unchanged. Description: small molecules binding Ca-loaded calmodulin-1 – biochemical, small-molecule microarray, Cy5-labelled CALM1, plus calcium, artefact control for SMM control-protein annotation, profiling panel (AID 1112).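 Note: score merges spot fluorescence with signal to noise from triplicate slides.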 The settings on record: Cy5-CALM1 binding fluorescence, higher = more signal.
A short description of experiment [6]: probe aWnt5a binding to arrayed compounds – biochemical, biotinylated probe, 635/667 nm fluorescence, primary screen (AID 1113).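 Note: score merges 667 nm fluorescence intensity with signal-to-noise per printed feature.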 The settings on record: small-molecule microarray, higher = more signal.
A short description of experiment [7]: probe aShh binding to arrayed compounds – biochemical, biotinylated probe, 635/667 nm fluorescence, primary screen (AID 1114).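 Note: probe is biotin-labelled aShh protein from a stem cell growth factor screen; measures binding of labelled protein to compounds printed on the slide; score merges feature fluorescence at 667 nm with signal-to-noise.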 The settings on record: small-molecule microarray, higher = more signal.
Experiment [8] is described as follows: probe aNog binding to arrayed compounds – biochemical, biotinylated probe, 635/667 nm fluorescence, primary screen (AID 1115).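 Note: probe is biotinylated aNog protein used at 0.15 µg/mL for 1 h at 4 C; z-score combines 667 nm fluorescence of each spot with its signal to noise.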 The settings on record: small-molecule microarray, higher = more signal.
For experiment [9], the target named is Torsin-1A-interacting protein 1 (Homo sapiens) (UniProt Q5JTV8). The experiment in a line: compound microarray binding of lysate hLAP1 – cell lysate, small-molecule microarray, COS7 lysate, 635/667 nm fluorescence, primary screen (AID 1116). The settings on record: 635 nm fluorescence, higher = more signal.
Sequence of Torsin-1A-interacting protein 1 (Homo sapiens) (Q5JTV8 whole entry, looked up): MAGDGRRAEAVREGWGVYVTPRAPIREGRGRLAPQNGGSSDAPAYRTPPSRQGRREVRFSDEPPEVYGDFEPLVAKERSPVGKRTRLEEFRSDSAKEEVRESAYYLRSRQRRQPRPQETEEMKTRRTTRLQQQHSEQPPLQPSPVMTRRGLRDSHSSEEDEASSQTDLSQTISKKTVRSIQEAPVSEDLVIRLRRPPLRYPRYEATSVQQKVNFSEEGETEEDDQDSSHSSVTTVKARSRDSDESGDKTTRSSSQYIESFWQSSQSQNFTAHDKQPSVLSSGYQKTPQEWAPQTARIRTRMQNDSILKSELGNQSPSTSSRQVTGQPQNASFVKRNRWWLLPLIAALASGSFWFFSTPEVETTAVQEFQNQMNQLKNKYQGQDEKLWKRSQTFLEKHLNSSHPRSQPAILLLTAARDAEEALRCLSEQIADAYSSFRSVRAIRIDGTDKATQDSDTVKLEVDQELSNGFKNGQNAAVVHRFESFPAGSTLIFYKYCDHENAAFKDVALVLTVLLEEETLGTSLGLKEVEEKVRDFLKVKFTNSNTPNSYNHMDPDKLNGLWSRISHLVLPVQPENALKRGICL
The target of experiment [10] is Alpha-bungarotoxin (Bungarus multicinctus) (UniProt P60615). The experiment in a line: compounds binding labelled alpha-BTX control protein – biochemical, small-molecule microarray, Alexa647 label, 635/667 nm fluorescence, artefact control for SMM control protein annotation, profiling panel (AID 1117). Conditions: alpha-BTX-A647 binding fluorescence, higher = more signal.
Sequence of Alpha-bungarotoxin (Bungarus multicinctus) (P60615 whole entry, looked up): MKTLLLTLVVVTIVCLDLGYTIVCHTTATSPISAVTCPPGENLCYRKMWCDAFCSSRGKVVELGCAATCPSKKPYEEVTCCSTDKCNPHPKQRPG

In another experiment the target is Albumin (Bos taurus) (UniProt P02769). The experiment in a line: compounds binding labelled BSA control protein – biochemical, small-molecule microarray, Alexa647 label, 635/667 nm fluorescence, artefact control for SMM control protein annotation, profiling panel (AID 1118).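 Note: score merges 667 nm emission intensity and signal-to-noise per printed compound spot.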 Conditions: BSA-A647 binding, fluorescence 635 nm, higher = more signal.
Sequence of Albumin (Bos taurus) (P02769 whole entry, looked up): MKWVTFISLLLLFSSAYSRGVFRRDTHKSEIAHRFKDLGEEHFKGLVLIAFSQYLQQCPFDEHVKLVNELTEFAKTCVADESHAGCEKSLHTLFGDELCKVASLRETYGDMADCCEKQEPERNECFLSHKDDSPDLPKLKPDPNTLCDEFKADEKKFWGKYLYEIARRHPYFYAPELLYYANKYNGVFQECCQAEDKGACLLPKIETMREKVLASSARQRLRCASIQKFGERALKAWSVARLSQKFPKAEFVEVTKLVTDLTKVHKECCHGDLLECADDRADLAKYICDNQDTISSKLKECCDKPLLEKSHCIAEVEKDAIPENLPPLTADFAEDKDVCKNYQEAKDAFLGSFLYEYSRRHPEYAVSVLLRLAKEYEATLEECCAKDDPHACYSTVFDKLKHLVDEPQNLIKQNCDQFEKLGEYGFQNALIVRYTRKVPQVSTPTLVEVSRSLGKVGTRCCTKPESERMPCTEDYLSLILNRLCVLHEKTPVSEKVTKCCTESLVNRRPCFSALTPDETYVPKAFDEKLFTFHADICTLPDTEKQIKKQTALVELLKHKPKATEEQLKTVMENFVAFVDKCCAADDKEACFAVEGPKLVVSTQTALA
Experiment [11] can be described thus: probe aXIP binding to arrayed compounds – biochemical, NeuroSMM set, 635/667 nm fluorescence, primary screen (AID 1119).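 Note: probe is the protein aXip251-270 applied at 1 µg/mL to compound-printed slides; binding of probe to printed compounds measured as 667 nm fluorescence plus signal to noise.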 Conditions: small-molecule microarray, higher = more signal, called active from +8 up or from −8 down.
A short description of experiment [12]: probe aNOTCH3 binding on compound microarray – biochemical, small-molecule microarray, 635/667 nm fluorescence, primary screen (AID 1120).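 Note: probe is a biotin-tagged antibody raised against NOTCH3 rather than NOTCH3 protein; score merges spot fluorescence near 667 nm with spot signal to noise.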 The settings on record: higher = more signal.
Experiment [13] in a line: probe aNOTCH2 binding on compound microarray – biochemical, small-molecule microarray, 635/667 nm fluorescence, primary screen (AID 1121).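 Note: score merges feature fluorescence read at 667 nm with its signal to noise.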 Conditions: higher = more signal.
Experiment [14] addresses Carbonic anhydrase 2 (Homo sapiens) (UniProt P00918). Description: compounds binding carbonic anhydrase 2 – biochemical, small-molecule microarray, Alexa647-labelled CAII, profiling panel (AID 1122). Conditions: CAII-A647 binding fluorescence, higher = more signal.
A short description of experiment [15]: COS7 lysate on small-molecule microarray, probe aHis, 635 nm (AID 1123).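 Note: z-score combines 667nm fluorescence intensity with signal-to-noise per printed compound spot.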 The settings on record: COS7 cell lysate, fluorescence, higher = more signal.
The nature of experiment [16]: probe aLAP1 signal on lysate-treated microarray – cell lysate, small-molecule microarray, COS7 lysate, primary screen (AID 1124).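 Note: lysate comes from COS7 cells expressing LAP1 and is applied at 0.3 µg/mL; score merges spot fluorescence near 667 nm with signal-to-noise over triplicate slides.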 The settings on record: probe aLAP1, fluorescence, higher = more signal.
For a further experiment, the system named is Sam68 (KHDRBS1). Description: compounds binding KHDRBS1 protein – biochemical, small-molecule microarray, 635 nm fluorescence, primary screen (AID 1125).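 Note: score merges 667 nm channel intensity with signal to noise over triplicate slides.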 Conditions: higher = more signal.
The test system of experiment [17] is Chordin-like protein 2 (CHRDL2). The experiment in a line: compounds binding chordin-like 2 – biochemical, small-molecule microarray, 635 nm fluorescence, primary screen (AID 1126).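 Note: printed compound slides probed with Chrdl2 protein at 4 µg/mL for 1 h at 4 C; score merges 667 nm emission intensity with signal to noise over three replicate slides.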 Conditions: fluorescence 635 nm, higher = more signal.
The target in experiment [18] is Concanavalin-A (Canavalia ensiformis) (UniProt P02866). Description: compounds binding concanavalin A lectin – biochemical, small-molecule microarray, Alexa647 label, 635 nm, artefact control for SMM control protein annotation, primary screen (AID 1127).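 Note: z combines 667 nm emission intensity with signal-to-noise across three replicate slides.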 The settings on record: ConA-A647 binding fluorescence, higher = more signal.
Sequence of Concanavalin-A (Canavalia ensiformis) (P02866 whole entry, looked up): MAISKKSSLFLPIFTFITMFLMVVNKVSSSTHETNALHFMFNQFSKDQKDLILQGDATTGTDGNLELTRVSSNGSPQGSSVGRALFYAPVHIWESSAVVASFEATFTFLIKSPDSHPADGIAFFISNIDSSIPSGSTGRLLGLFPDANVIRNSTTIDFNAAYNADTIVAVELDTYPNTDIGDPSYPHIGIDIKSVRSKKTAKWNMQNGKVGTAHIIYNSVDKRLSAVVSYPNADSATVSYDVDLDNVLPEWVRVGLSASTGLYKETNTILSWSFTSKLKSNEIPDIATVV

Active and inactive are the calls of the source.

Sequence of Left-right determination factor 2 (Homo sapiens) (O00292 whole entry, looked up): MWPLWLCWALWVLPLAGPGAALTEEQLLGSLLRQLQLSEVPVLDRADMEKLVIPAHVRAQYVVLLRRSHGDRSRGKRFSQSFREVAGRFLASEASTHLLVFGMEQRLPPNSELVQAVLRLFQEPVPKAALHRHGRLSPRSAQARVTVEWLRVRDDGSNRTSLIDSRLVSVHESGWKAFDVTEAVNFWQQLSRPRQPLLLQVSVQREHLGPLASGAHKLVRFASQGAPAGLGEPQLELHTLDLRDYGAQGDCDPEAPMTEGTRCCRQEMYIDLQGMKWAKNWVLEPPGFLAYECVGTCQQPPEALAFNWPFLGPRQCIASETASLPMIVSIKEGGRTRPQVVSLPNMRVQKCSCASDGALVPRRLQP

As to `COC(=O)c1c(CC[C@@H](CO)NC(=O)N[C@H](Cc2ccccc2)Cn2cc(-c3ccccn3)nn2)oc(C(C)=O)c1C(=O)OC`, the composite z-score is 0.538 in [1]; -0.0385 in [3]; 0.475 in experiment [4]; -0.556 in experiment [5]; -0.124 in experiment [6]; -0.304 in experiment [7]. In addition, the composite z-score in experiment [8] was -0.158; in [9] it was 1.79; in [10] it was 1.08; with Albumin (Bos taurus) it was 0.687; in experiment [12] it was -0.154; in experiment [13], -0.118. Moreover, the composite z-score is 0.71 in [14]; 0.798 in [15]; 1.26 in experiment [16]; 0.954 in the experiment on Sam68 (KHDRBS1); -0.418 in experiment [17]; 1.09 in [18]. The z-score in experiment [2] is -0.563. In experiment [11], the composite Z-score was 0.794 (inactive).
For `O=C1NC(=O)C2C1C=CC(C(O)C1CC=CCC1)N2Nc1ccccn1` (stereo not given), the composite z-score in [1] is -0.643; in [3], 0.571; in experiment [4], -0.282; in [5], -0.589; in experiment [6], -0.0643; in [7], -0.147. In addition, the composite z-score in [8] was -0.0852; in [9], 1.22; in experiment [10], -0.29; with Albumin (Bos taurus) it was -0.459; in [12] it was 0.137; in experiment [13] it was -0.0272. Moreover, the composite z-score in experiment [14] came to 0.79; in experiment [15], 0.793; in [16], 0.643; with Sam68 (KHDRBS1) it was 0.231; in experiment [17] it was 1.05; in experiment [18], 0.497. The z-score in experiment [2] was -0.268. Moreover, the composite Z-score in experiment [11] is 0.945 (inactive).
Regarding `COCCOC(=O)N1C(=O)[C@@]2(c3cc(C#CCCO)ccc31)[C@H](c1ccc(OCCO)cc1)N1[C@H](c3ccccc3)[C@H](c3ccccc3)OC(=O)[C@H]1[C@@H]2C(N)=O`, the composite z-score was determined as 1.44 in experiment [1]; 0.606 in [3]; 0.852 in experiment [4]; 0.278 in experiment [5]; 0.0136 in experiment [6]; 0.171 in experiment [7]. For the same compound, the composite z-score in [8] was 0.226; in experiment [9], 0.918; in experiment [10], 0.338; with Albumin (Bos taurus), 0.482; in experiment [12], -0.0117; in experiment [13] it was -0.0567. Moreover, the composite z-score in experiment [14] was 0.588; in experiment [15] it was 1.93; in [16], -0.591; in the experiment on Sam68 (KHDRBS1), 1.29; in [17], 0.437; in experiment [18] it was 1.17. The compound also returned a z-score in experiment [2] of -1.13. Moreover, the composite Z-score in [11] was 0.606 (inactive).
For `CC(C)[Si](C#CCCCC#N)(Oc1ccccc1Br)C(C)C`, the composite z-score in [1] is 0.845; in [3], 0.0224; in experiment [4], -0.154; in experiment [5] it was -0.159; in experiment [6], -0.0512; in [7] it was -0.0553. In addition, the composite z-score is -0.213 in experiment [8]; 0.528 in experiment [9]; 0.453 in [10]; 0.435 with Albumin (Bos taurus); -0.0377 in experiment [12]; -0.092 in experiment [13]. Also, the composite z-score in experiment [14] worked out at 0.508; in experiment [15] it was 0.51; in experiment [16], 0.0245; with Sam68 (KHDRBS1), 0.993; in experiment [17] it was 0.299; in experiment [18], 0.912. In experiment [2], the z-score was -0.071. Moreover, in experiment [11], the composite Z-score is 0.147 (inactive).
`[N-]=[N+]=Nc1ccccc1C[C@]1(C(=O)NCC(O)CO)N=C(c2ccc(OCCCO)cc2)O[C@H]1c1ccccc1` (stereo not given in full): the composite z-score in [1] is 1.45; in experiment [3], -1.32; in experiment [4] it was 1.89; in experiment [5], 0.496; in experiment [6], -0.0924; in [7] it was -0.0709. Besides, the composite z-score was -0.492 in experiment [8]; 0.954 in [9]; 0.903 in [10]; 0.927 with Albumin (Bos taurus); 0.298 in experiment [12]; -0.14 in experiment [13]. The composite z-score in experiment [14] was 0.629; in [15], 2.83; in experiment [16], 0.132; in the experiment with Sam68 (KHDRBS1), 1.09; in [17], -1.5; in [18], 0.197. Also, the z-score in experiment [2] was -0.962. Also, the composite Z-score in experiment [11] was 0.102 (inactive).
